Results from PubChem BioAssay (NCATS).
Results filed as inconclusive are left out. Activity calls are given as the source filed them. Calls follow the shape of the dose curve; as a rule, active = well fitted curve in the direction sought with a large enough effect; inconclusive = small, poorly fitted or top-dose-only effect, or another doubt; inactive = no such curve, though single readings can be large; an effect the other way counts as inactive or inconclusive.

What was measured:
[1] = biological target: Cellular tumor antigen p53 (Homo sapiens) (UniProt P04637); experiment: Primary qHTS for small molecule compounds that upregulate eGFP-tagged delta133p53alpha (in N-terminal) cells. (AID 2060322); details: NCI-H358 eGFP-delta133p53alpha fluorescence, 24 h; activation: hits give high values;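 also: series mostly up to about 56 µM; 0% = DMSO vehicle and 100% = reference activator; nearly all actives have a fitted effect of over 75% in size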
Chain of Cellular tumor antigen p53 (Homo sapiens) (P04637 whole entry, looked up): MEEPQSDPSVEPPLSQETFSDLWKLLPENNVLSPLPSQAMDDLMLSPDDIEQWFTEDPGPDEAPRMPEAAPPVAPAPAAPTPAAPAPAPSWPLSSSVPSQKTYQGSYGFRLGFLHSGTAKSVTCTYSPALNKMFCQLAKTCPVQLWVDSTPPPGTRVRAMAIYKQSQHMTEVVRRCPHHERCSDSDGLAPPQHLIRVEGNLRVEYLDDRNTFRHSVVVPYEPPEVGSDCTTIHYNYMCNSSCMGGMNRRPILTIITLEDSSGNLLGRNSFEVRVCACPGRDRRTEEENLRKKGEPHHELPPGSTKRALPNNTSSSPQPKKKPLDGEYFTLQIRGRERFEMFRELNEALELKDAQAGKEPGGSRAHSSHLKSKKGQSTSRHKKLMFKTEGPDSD
In short: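 NCI-H358 cells pre-induced 24 h with 10 ng/ml doxycycline to express N-terminal eGFP-delta133p53alpha, then dosed 24 h at 37C without doxycycline; fixed, Hoechst-stained, GFP intensity by laser scanning cytometry, normalized to DMSO (0%) and 57.5 uM 5-azacytidine (100%).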

[2] = biological target: Aldehyde dehydrogenase, mitochondrial (Homo sapiens) (UniProt P05091); experiment: qHTS for Inhibitors of the Aldehyde Dehydrogenase Family (ALDH2) Primary screen (AID 2061308);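 also: plate controls were vehicle for no effect and reference inhibitor for full effect; nearly all actives have a fitted effect of over 55% in size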
[3] = biological target: Retinaldehyde dehydrogenase 3 (Homo sapiens) (UniProt P47895); experiment: qHTS for Inhibitors of the Aldehyde Dehydrogenase Family (ALDH1A3) Primary screen (AID 2061315);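 also: plate controls were DMSO vehicle for no effect and reference inhibitor for full effect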

C/C=C1\[C@H](O[C@@H]2O[C@H](CO)[C@@H](O)[C@H](O)[C@H]2O)OC=C(C(=O)O)[C@H]1CC(=O)OCCc1ccc(O)cc1
inactive: activation [1] 0.763% | Potency [2] | Potency [3]

Cc1noc(-c2ccc(-c3ccc(CC(=O)O)cc3)cc2)c1NC(=O)O[C@H](C)c1ccccc1
inactive: activation [1] -1.79% | Potency [2] | Potency [3]

CNC12CC3C[C@@](C)(C1)C[C@](C)(C3)C2
inactive: activation [1] -6.33% | Potency [2] | Potency [3]

CC(=O)O[C@@H]1[C@@H](OC(=O)/C=C/c2ccccc2)[C@@H](OC(C)=O)[C@H](O[C@H]2[C@@H]3C=CO[C@@H](O[C@@H]4O[C@H](CO)[C@@H](O)[C@H](O)[C@H]4O)[C@@H]3[C@@]3(CO)O[C@@H]23)O[C@H]1C
inactive: activation [1] -12.2% | Potency [2] | Potency [3]

CCCC(CCC)C(=O)NCc1ccc2c(cnn2-c2ccccc2OC)c1
inactive: activation [1] -5.25% | Potency [2] | Potency [3]

C=C1[C@H]2CC[C@]3(O)[C@@](CC[C@@H]4[C@](C)(C(=O)O)CCC[C@]43C)(C2)[C@H]1OC(=O)/C(C)=C\C
inactive: activation [1] 15.2% | Potency [2] | Potency [3]

CC1(C)C[C@H](O)C[C@@]2(C)[C@H]1[C@H](O)C=C1COC(=O)[C@@]12O
inactive: activation [1] 6.11% | Potency [2] | Potency [3]

c1nc(NC2CCCCCC2)c2cc(CNC[C@H]3CCCO3)sc2n1
inactive: activation [1] -0.893% | Potency [2] | Potency [3]

COc1ccc(C(=O)CC(=O)O)c2c1C=CC(C)(C)O2
inactive: activation [1] 23.2% | Potency [2] | Potency [3]

COc1cc(CO)ccc1O[C@@H]1O[C@H](CO)[C@@H](O)[C@H](O)[C@H]1O
inactive: activation [1] -7.14% | Potency [2] | Potency [3]

COc1cc2c(c(OC)c1CC=C(C)C)C[C@H](c1ccc(O)cc1O)CO2
inactive: activation [1] 12.5% | Potency [2] | Potency [3]

CN1C(=O)c2ccccc2-n2c(nc3ccccc3c2=O)[C@@]12O[C@H]2c1ccccc1
inactive: activation [1] 13% | Potency [2] | Potency [3]

COc1c2c(cc3c1-c1c(cc4c(c1OC)OCO4)CC(C)C(C)C3)OCO2 (stereo unspecified)
inactive: activation [1] -6.87% | Potency [2] | Potency [3]

CC(=O)O[C@H]1C[C@@](O)(C(C)C)[C@@H]2[C@@H](OC(=O)c3ccc(O)cc3)CC(C)=CC[C@@]12C
inactive: activation [1] 21.4% | Potency [2] | Potency [3]

COC(=O)CCC(=O)OC[C@]1(C)CCC[C@@]2(C)C3CC[C@]4(C)C=CC3(CCC12)C4 (stereo partly specified)
inactive: activation [1] -8.4% | Potency [2] | Potency [3]

CC(C)CNCc1ccc(-c2ccccc2S(=O)(=O)N2CCCC2)cc1
inactive: activation [1] 11.7% | Potency [2] | Potency [3]

C=C1C(=O)O[C@@H]2C[C@H](C)[C@@]3(O)C=C(C(C)=O)[C@]4(CC3C[C@H]12)C(=O)O[C@H]1C[C@@H](C)C(CCC(C)=O)=CC[C@H]14 (stereo partly specified)
inactive: activation [1] 4.46% | Potency [2] | Potency [3]

CC(O)/C=C/C1C(C)C(O[C@@H]2O[C@H](CO)[C@@H](O)[C@H](O)[C@H]2O)C(O)CC1(C)C (stereo partly specified)
inactive: activation [1] 12.2% | Potency [2] | Potency [3]

O=C(Nc1ccn(Cc2c(F)cccc2C(F)(F)F)n1)c1c(F)cccc1F
inactive: activation [1] 1.67% | Potency [2] | Potency [3]

CC1(CCC(=O)O)C(=O)C=CC23CC4CC(OC4(C)C2O)C13 (stereo unspecified)
inactive: activation [1] 6.87% | Potency [2] | Potency [3]

C[C@@H](NC(=O)c1ccc(C#Cc2cccc(F)c2)cn1)C(C)(C)O
inactive: activation [1] -4.33% | Potency [2] | Potency [3]

CCCO[C@@H]1O[C@H](CO)[C@@H](O)[C@H](O)[C@H]1O[C@@H]1OC[C@@H](O)[C@H](O)[C@H]1O
inactive: activation [1] -15.3% | Potency [2] | Potency [3]

CC(C)C(N)C(=O)OCCOCn1cnc2c(=O)[nH]c(N)nc21 (stereo unspecified)
inactive: activation [1] 8.93% | Potency [2] | Potency [3]

CC12CCC(OC3OC(CO)C(O)C(OC4OC(CO)C(O)C(O)C4O)C3O)CC1CCC1C2CCC2(C)/C(=C3/COC(=O)C3)CCC12O (stereo unspecified)
inactive: activation [1] -3.82% | Potency [2] | Potency [3]

C=CCc1cc(OC)c(OC(C)C(O)c2ccc(O)c(OC)c2)c(OC)c1 (stereo unspecified)
inactive: activation [1] 4.46% | Potency [2] | Potency [3]

CC(=O)O[C@@H]1C(=O)C(C)=C(CCC(C)CC(=O)O)[C@@]2(C)CCCC(C)(C)C12 (stereo partly specified)
inactive: activation [1] 0.893% | Potency [2] | Potency [3]

O=C(c1ccccc1)c1c(O)cc(O)cc1O[C@@H]1O[C@H](CO)[C@@H](O)[C@H](O)[C@H]1O
inactive: activation [1] -13% | Potency [2] | Potency [3]
